From PubChem BioAssay (EPA / NIEHS) come the findings set out here.

Records with an inconclusive call do not appear. Active and inactive are the calls of the source. How the source made its calls, unless noted: active means hit-call score of the fitted dose curve at least 0.9, where 1 is the maximum; inconclusive means response in the unintended direction; inactive means score below 0.9.

As usually defined, the AC50 is the concentration at which the activity in the assay is half-maximal.

Experiment [1] in a line: ATG_TAL_CIS: Attagene CIS-FACTORIAL HepG2 Assay for human TAL Basal Promoter (AID 2282966; active means hit-call score of the fitted dose curve at least 0.9, where 1 is the maximum; inactive means score below 0.9;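 further: background control endpoint measuring basal TAL promoter reporter mRNA not a specific factor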). The settings on record: HepG2 Attagene cis-factorial TAL promoter reporter; actives raise or lower the signal. In short, it runs like this:
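Transiently transfected HepG2 (cis-regulated reporter units), 24 h treatment, mRNA read by fluorescent CE after RT-PCR; bidirectional fit, DMSO baseline.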

Experiment [2] in a line: ATG_TGFb_CIS: Attagene CIS-FACTORIAL HepG2 Assay for human Transforming Growth Factor (TGF) (AID 2282967; active means hit-call score of the fitted dose curve at least 0.9, where 1 is the maximum; inactive means score below 0.9). The settings on record: HepG2 Attagene CIS TGFb reporter, mRNA transcription; actives raise or lower the signal. The procedure, abridged:
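Readout: fluorescently labeled reporter cDNA fragments resolved by capillary electrophoresis after RT-PCR. Transfected HepG2 cells dosed for 24 h; endogenous TF activity at TGFB1-linked cis element; gain or loss fitted relative to DMSO.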

Experiment [3] is described as follows: ATG_VDRE_CIS: Attagene CIS-FACTORIAL HepG2 Assay for human Vitamin D Receptor Element (VDRE) (AID 2282968; active means hit-call score of the fitted dose curve at least 0.9, where 1 is the maximum; inactive means score below 0.9). The settings on record: HepG2 VDRE cis-reporter transcription, actives raise or lower the signal. In short, it runs like this:
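Readout is VDRE-driven reporter mRNA reflecting endogenous factor activity in human HepG2 cells, sampled 24 h post-dose. Quantification used labelled RT-PCR products separated by capillary electrophoresis; bidirectional analysis relative to DMSO.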

The target in experiment [4] is X-box-binding protein 1 (Homo sapiens) (UniProt P17861). In words: ATG_Xbp1_CIS: Attagene CIS-FACTORIAL HepG2 Assay for human X-box Binding Protein 1 (XBP1) (AID 2282972; active means hit-call score of the fitted dose curve at least 0.9, where 1 is the maximum; inactive means score below 0.9). The settings on record: HepG2 XBP1 cis-element reporter, Attagene multiplex; actives raise or lower the signal. In short, it runs like this: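 Human hepatoma HepG2, cis-element reporter system, 24 h treatment; mRNA quantified by RT-PCR/CE fluorescence; fit relative to DMSO.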

The target of experiment [5] is Hepatocyte nuclear factor 4-alpha (Homo sapiens) (UniProt P41235). In words: ATG_HNF4a_TRANS: Attagene TRANS-FACTORIAL HepG2 Assay for human Hepatocyte Nuclear Factor 4 alpha (HNF4a) (AID 2282982). The settings on record: HepG2 HNF4a transactivation reporter, mRNA readout. In short, it runs like this:
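Activity of an exogenous HNF4a–Gal4 fusion scored as induced GAL4-UAS reporter transcripts after 24 h chemical exposure of transfected human HepG2 cells. Read-out via RT-PCR with 6-FAM labelling and capillary electrophoresis; rise over DMSO baseline.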

A short description of experiment [6]: ATG_M_06_TRANS: Attagene TRANS-FACTORIAL HepG2 Assay for M06 Transcription Factor (Internal Marker) (AID 2282983).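 Further: reporter transcript level by RT-PCR then capillary electrophoresis fluorescence.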 As to conditions: HepG2 Attagene TRANS M06 internal marker reporter. In short, it runs like this:
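In this multiplexed HepG2 system, compounds are incubated 24 h with cells carrying GAL4-UAS reporter units. Reporter RNA is amplified and resolved by capillary electrophoresis, and induction is scored against DMSO.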

Experiment [7] in a line: ATG_M_32_TRANS: Attagene TRANS-FACTORIAL HepG2 Assay for M32 Transcription Factor (Internal Marker) (AID 2282984).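 Further: transcript level of a background control reporter unit measured by RT-PCR and capillary electrophoresis.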 The settings on record: HepG2 Attagene TRANS M32 internal marker reporter. The procedure, abridged:
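Internal background reporter in transfected HepG2: after 24 h chemical exposure, RNA reverse-transcribed, reporter cDNA amplified, fluorescently labelled and HpaI-cut, then sized by capillary electrophoresis. Gain of signal fitted against DMSO control.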

Experiment [8] concerns the target Nuclear receptor subfamily 4 group A member 2 (Homo sapiens) (UniProt P43354). Briefly: ATG_NURR1_TRANS: Attagene TRANS-FACTORIAL HepG2 Assay for human Nuclear Receptor Related Protein 1 (NURR1) (AID 2282985). As to conditions: HepG2 Attagene TRANS reporter, mRNA readout. In short, it runs like this: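 Reporter transcript induction, measured by RT-PCR with fluorescent labelling, HpaI digestion and capillary electrophoresis, after 24 hr dosing of human HepG2 cells transiently expressing an exogenous NR-Gal4 fusion with GAL4-UAS-driven reporters; DMSO as baseline.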

In experiment [9] the target is Transcriptional activator Myb (Homo sapiens) (UniProt P10242). In words: ATG_Myb_CIS: Attagene CIS-FACTORIAL HepG2 Assay for human Myeloblastosis (Myb) Proto-Oncogene Transcription Factor (AID 2282986; active means hit-call score of the fitted dose curve at least 0.9, where 1 is the maximum; inactive means score below 0.9). The settings on record: HepG2 Attagene CIS-FACTORIAL Myb reporter transcription; actives raise or lower the signal. In short, it runs like this:
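In this HepG2 transient-transfection format, cis-regulated reporter mRNA is quantified 24 h post-dosing by RT-PCR with capillary electrophoresis, fitted bidirectionally to DMSO baseline.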

For experiment [10], the target named is Nuclear receptor subfamily 1 group I member 3 (Homo sapiens) (UniProt Q14994). In words: ATG_CAR_TRANS: Attagene TRANS-FACTORIAL HepG2 Assay for human Constitutive Androstane Receptor (CAR) (AID 2282969).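 Further: activators raise reporter mRNA above DMSO so AC50 marks induction.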 The settings on record: HepG2 Attagene TRANS-FACTORIAL CAR reporter. The procedure, abridged:
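Signal is reporter mRNA induction relative to DMSO, measured 24 h after dosing by RT-PCR with fluorescent primer extension and capillary electrophoresis. Human HepG2 liver cells carried transiently transfected chimeric NR-Gal4/GAL4-UAS reporter constructs.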

The target of experiment [11] is Steroid hormone receptor ERR1 (Homo sapiens) (UniProt P11474). In words: ATG_ERRa_TRANS: Attagene TRANS-FACTORIAL HepG2 Assay for human Estrogen-Related Receptor alpha (ERRa) (AID 2282971). The settings on record: HepG2 Attagene TRANS reporter, ERRa transactivation. In short, it runs like this: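 HepG2 cells transiently transfected with multiplexed GAL4-UAS reporter units reading chimeric ERRa-Gal4 activity; 24 h compound exposure. Reporter mRNA measured by RT-PCR, 6-FAM labelling, HpaI digest and capillary electrophoresis; gain of signal fitted versus DMSO baseline.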

Experiment [12] is described as follows: ATG_M_19_TRANS: Attagene TRANS-FACTORIAL HepG2 Assay for M19 Transcription Factor (Internal Marker) (AID 2282974). As to conditions: HepG2 Attagene TRANS-FACTORIAL M19 internal marker reporter. In short, it runs like this: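 Using RT-PCR and capillary electrophoresis, reporter mRNA from transiently transfected human HepG2 cells was quantified following 24 h exposure; activity was fitted in the positive direction against DMSO.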

Experiment [13] has as its target Estrogen-related receptor gamma (Homo sapiens) (UniProt P62508). Briefly: ATG_ERRg_TRANS: Attagene TRANS-FACTORIAL HepG2 Assay for human Estrogen-Related Receptor gamma (ERRg) (AID 2282977).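 Further: hits increase reporter signal over DMSO so potencies reflect activators.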 The settings on record: HepG2 Attagene TRANS reporter, ERRg transactivation. In short, it runs like this:
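Induction of reporter transcripts through a chimeric NR-Gal4 protein is quantified in transfected human HepG2 liver cells after 24 h chemical exposure, using RT-PCR with capillary electrophoresis detection and DMSO as baseline.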

The target in experiment [14] is Oxysterols receptor LXR-beta (Homo sapiens) (UniProt P55055). Briefly: ATG_LXRb_TRANS: Attagene TRANS-FACTORIAL HepG2 Assay for human Liver X Receptor beta (LXRb) (AID 2282981). As to conditions: HepG2 Attagene TRANS GAL4-LXRb reporter, mRNA. The procedure, abridged: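 After 24 h chemical treatment of transfected HepG2 cells carrying exogenous NR-Gal4 chimeras, reporter mRNA was quantified by fluorescent RT-PCR and capillary electrophoresis; activity taken as increase over DMSO controls.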

The target of experiment [15] is Estrogen receptor (Homo sapiens) (UniProt P03372). In words: ATG_ERa_TRANS: Attagene TRANS-FACTORIAL HepG2 Assay for human Estrogen Receptor alpha (ERa) (AID 2282970). The settings on record: HepG2 Attagene TRANS ERa GAL4 reporter, mRNA. In short, it runs like this: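 One of 30 multiplexed endpoints from a HepG2 TRANS system, this one reports ERa-Gal4-driven reporter mRNA. Transcripts were quantified 24 hours post-dosing by fluorescent RT-PCR and capillary electrophoresis, with activity scored as induction over DMSO.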

Experiment [16] has as its target Bile acid receptor (Homo sapiens) (UniProt Q96RI1). In words: ATG_FXR_TRANS: Attagene TRANS-FACTORIAL HepG2 Assay for Farnesoid X Receptor (FXR) (AID 2282979).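 Further: hits raise reporter mRNA above DMSO so AC50 marks FXR activation.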 The settings on record: HepG2 Attagene TRANS FXR-GAL4 reporter transcription. In short, it runs like this:
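HepG2 cells transiently transfected with reporter constructs in which a chimeric FXR-GAL4 protein drives a GAL4-UAS reporter; 24 h compound exposure. Reporter mRNA measured by RT-PCR, FAM labelling, HpaI digestion and capillary electrophoresis; gain-of-signal versus DMSO.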

The target in experiment [17] is Oxysterols receptor LXR-alpha (Homo sapiens) (UniProt Q13133). In words: ATG_LXRa_TRANS: Attagene TRANS-FACTORIAL HepG2 Assay for human Liver X Receptor alpha (LXRa) (AID 2282980). The settings on record: HepG2 Attagene TRANS reporter, LXRa transactivation. In short, it runs like this: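 HepG2 cells were transiently transfected with multiplexed reporter units driven by chimeric LXRa–GAL4 fusion proteins, then dosed for 24 h. Reporter mRNA was quantified by RT-PCR, fluorescent labelling and capillary electrophoresis; gain of signal fitted against DMSO baseline.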

Experiment [18] addresses Androgen receptor (Homo sapiens) (UniProt P10275). In words: ATG_AR_TRANS: Attagene TRANS-FACTORIAL HepG2 Assay for human Androgen Receptor (AR) (AID 2282973). The settings on record: HepG2 Attagene TRANS-FACTORIAL AR reporter transcription. The procedure, abridged: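 HepG2 cells transiently transfected with multiplexed GAL4-UAS reporter units and chimeric NR-Gal4 fusion; 24 h compound exposure. Reporter mRNA measured by RT-PCR, 6-FAM labelling, HpaI digestion and capillary electrophoresis; gain-of-signal fitted relative to DMSO baseline.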

Chain of Hepatocyte nuclear factor 4-alpha (Homo sapiens) (P41235 whole entry, looked up, the tested form may be a part): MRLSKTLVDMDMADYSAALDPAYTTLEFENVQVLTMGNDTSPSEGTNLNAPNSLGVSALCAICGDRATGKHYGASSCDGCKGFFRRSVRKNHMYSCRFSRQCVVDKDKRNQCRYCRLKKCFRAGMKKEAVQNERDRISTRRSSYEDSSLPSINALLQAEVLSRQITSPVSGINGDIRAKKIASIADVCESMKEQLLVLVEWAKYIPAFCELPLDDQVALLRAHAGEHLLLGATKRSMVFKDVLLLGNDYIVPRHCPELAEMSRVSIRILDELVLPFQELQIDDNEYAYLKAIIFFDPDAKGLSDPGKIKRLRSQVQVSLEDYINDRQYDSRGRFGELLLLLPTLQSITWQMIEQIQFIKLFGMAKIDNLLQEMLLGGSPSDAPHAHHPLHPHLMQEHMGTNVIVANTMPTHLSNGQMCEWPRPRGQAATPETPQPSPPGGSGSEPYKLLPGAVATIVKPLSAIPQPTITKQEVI
Chain of Nuclear receptor subfamily 4 group A member 2 (Homo sapiens) (P43354 whole entry, looked up, the tested form may be a part): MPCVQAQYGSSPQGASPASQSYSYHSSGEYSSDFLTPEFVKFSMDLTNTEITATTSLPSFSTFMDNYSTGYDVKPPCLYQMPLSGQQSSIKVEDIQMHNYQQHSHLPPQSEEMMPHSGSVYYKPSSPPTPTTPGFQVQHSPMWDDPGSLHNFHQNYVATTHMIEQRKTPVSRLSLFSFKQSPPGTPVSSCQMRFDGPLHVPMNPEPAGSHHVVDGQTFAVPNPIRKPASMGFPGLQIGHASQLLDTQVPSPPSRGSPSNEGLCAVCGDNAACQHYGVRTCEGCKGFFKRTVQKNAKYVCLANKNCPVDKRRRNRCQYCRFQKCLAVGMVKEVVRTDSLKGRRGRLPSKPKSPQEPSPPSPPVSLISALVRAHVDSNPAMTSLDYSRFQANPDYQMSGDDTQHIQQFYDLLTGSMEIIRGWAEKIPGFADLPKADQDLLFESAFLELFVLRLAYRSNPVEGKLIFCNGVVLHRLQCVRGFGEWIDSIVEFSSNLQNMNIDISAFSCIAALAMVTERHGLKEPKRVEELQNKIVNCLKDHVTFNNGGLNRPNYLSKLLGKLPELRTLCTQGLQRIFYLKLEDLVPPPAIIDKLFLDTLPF
Chain of Oxysterols receptor LXR-alpha (Homo sapiens) (Q13133 whole entry, looked up, the tested form may be a part): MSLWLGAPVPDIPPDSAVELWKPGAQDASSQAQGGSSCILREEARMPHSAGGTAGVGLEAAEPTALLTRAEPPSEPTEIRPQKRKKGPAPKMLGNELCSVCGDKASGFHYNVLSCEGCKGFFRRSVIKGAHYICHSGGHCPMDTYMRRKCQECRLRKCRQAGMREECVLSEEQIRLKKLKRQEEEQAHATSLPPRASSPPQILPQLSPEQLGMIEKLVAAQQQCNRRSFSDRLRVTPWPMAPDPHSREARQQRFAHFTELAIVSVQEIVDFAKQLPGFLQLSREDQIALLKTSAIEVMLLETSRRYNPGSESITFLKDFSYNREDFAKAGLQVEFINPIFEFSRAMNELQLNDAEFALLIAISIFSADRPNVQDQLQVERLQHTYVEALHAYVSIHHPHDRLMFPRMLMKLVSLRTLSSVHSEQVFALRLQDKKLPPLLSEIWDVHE
Chain of Steroid hormone receptor ERR1 (Homo sapiens) (P11474 whole entry, looked up, the tested form may be a part): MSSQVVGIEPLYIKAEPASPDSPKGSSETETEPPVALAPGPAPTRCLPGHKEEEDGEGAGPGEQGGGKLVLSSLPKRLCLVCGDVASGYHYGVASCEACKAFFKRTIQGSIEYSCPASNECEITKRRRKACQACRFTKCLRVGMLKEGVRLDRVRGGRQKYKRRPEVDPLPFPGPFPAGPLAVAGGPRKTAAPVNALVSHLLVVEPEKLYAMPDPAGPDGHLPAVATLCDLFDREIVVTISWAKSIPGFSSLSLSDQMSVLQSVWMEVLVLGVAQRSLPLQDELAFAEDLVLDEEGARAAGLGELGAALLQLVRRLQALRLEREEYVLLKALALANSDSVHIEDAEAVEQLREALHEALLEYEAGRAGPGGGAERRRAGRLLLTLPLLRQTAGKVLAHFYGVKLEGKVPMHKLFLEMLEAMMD
Chain of Bile acid receptor (Homo sapiens) (Q96RI1 whole entry, looked up, the tested form may be a part): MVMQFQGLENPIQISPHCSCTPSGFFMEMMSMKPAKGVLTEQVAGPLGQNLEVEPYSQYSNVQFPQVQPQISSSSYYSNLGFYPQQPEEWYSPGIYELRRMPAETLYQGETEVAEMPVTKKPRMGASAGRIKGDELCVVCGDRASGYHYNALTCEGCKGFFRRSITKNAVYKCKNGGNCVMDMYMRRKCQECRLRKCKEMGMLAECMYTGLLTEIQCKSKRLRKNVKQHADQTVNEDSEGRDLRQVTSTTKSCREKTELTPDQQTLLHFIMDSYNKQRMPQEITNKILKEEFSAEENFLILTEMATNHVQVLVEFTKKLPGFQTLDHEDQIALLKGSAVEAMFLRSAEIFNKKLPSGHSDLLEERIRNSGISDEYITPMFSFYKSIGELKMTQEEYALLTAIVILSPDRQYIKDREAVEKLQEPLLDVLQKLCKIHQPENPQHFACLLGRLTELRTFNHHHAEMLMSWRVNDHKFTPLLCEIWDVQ
Chain of Transcriptional activator Myb (Homo sapiens) (P10242 whole entry, looked up): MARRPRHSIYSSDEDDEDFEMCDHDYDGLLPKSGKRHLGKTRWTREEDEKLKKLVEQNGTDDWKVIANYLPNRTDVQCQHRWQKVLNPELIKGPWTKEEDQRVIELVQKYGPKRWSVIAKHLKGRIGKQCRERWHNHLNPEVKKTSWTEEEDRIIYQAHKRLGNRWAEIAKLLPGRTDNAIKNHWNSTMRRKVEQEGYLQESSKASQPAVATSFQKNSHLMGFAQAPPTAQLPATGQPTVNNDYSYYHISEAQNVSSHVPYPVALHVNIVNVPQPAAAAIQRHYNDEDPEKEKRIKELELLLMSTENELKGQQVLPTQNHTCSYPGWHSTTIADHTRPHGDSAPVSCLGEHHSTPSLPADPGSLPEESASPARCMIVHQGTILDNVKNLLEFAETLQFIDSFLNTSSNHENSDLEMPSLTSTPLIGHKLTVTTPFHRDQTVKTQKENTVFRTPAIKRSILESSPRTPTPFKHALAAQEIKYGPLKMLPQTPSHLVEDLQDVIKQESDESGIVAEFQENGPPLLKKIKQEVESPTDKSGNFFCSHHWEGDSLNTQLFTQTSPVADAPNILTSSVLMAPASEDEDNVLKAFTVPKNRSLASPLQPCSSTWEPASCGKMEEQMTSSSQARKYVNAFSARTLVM
Chain of Nuclear receptor subfamily 1 group I member 3 (Homo sapiens) (Q14994 whole entry, looked up, the tested form may be a part): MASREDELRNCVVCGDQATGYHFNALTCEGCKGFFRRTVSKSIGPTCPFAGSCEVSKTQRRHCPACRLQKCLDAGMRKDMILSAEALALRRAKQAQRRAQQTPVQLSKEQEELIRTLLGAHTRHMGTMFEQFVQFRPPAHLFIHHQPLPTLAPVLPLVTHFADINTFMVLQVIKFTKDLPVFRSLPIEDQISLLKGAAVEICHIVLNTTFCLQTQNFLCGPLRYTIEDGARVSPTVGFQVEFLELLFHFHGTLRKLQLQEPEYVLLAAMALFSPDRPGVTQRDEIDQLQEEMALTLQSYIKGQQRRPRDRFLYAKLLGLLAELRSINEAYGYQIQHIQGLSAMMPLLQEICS
Chain of X-box-binding protein 1 (Homo sapiens) (P17861 whole entry, looked up): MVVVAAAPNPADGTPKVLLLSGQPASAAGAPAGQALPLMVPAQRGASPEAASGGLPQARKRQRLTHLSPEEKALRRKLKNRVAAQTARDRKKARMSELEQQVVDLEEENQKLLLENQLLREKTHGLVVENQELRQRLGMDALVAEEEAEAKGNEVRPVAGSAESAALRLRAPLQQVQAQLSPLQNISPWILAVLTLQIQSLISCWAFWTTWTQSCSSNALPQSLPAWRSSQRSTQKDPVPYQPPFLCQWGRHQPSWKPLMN
Chain of Estrogen-related receptor gamma (Homo sapiens) (P62508 whole entry, looked up, the tested form may be a part): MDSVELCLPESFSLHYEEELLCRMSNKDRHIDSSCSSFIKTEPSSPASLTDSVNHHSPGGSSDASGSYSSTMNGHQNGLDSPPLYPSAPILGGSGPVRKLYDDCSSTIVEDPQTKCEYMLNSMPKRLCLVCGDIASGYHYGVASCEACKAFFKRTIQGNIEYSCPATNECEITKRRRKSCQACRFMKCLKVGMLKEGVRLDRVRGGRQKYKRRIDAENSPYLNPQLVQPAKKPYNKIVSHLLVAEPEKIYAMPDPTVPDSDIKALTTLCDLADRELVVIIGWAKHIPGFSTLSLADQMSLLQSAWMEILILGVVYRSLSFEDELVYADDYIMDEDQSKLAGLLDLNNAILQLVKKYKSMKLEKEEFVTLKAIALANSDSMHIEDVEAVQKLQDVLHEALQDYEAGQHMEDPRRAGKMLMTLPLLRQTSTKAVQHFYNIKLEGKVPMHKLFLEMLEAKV
Chain of Estrogen receptor (Homo sapiens) (P03372 whole entry, looked up, the tested form may be a part): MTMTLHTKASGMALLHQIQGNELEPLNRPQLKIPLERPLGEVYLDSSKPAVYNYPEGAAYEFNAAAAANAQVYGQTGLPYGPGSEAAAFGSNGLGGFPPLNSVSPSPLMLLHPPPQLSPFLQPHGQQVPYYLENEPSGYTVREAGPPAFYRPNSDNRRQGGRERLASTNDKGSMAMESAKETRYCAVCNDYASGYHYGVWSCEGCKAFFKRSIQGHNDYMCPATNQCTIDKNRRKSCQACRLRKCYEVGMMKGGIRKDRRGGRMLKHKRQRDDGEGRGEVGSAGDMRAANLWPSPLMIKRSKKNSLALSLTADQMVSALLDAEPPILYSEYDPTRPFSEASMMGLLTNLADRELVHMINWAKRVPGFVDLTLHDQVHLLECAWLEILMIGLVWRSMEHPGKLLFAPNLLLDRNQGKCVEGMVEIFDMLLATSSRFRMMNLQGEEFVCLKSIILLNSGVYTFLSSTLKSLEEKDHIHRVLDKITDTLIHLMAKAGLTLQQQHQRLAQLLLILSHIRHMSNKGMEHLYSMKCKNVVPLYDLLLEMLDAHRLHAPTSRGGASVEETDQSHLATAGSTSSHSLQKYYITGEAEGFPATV

For the molecule `CCCCC(CC)CO[N+](=O)[O-]` (stereo not given), the molecule was classed as inactive in experiment [1], in experiment [2], in [4], in experiment [5], in experiment [6] and in experiment [7]. For the same molecule, the call in experiment [8] and in experiment [9] was inactive. Moreover, the AC50 in experiment [3] is 143 µM (active).
Regarding `Nc1cccc(Cl)c1`, the outcome in [1], in [10], in experiment [11], in experiment [4], in experiment [12] and in experiment [13] was inactive. In addition, the molecule was called inactive in experiment [14], in [7], in experiment [8] and in experiment [9]. Further, the AC50 in [2] is 739 nM (active).
Regarding `CCC(C)(C)c1ccc(O)c(C(C)(C)CC)c1`, the molecule was classed as inactive in experiment [1], in [2], in [11], in experiment [4], in [12] and in [5]. In addition, the call in [7] and in [9] was inactive. Also, the AC50 in [10] is 33.4 µM (active); in experiment [15], 33.4 µM (active); in experiment [16], 49.5 µM (active); in experiment [17], 9.67 µM (active); in [8], 33.4 µM (active).
As for `CCOP(=S)(OCC)Oc1nc(Cl)c(Cl)cc1Cl`, the call in experiment [1], in experiment [2], in experiment [10], in experiment [18], in experiment [12] and in experiment [16] was inactive. Moreover, the molecule was called inactive in experiment [6], in experiment [7], in [8] and in experiment [9]. Moreover, in [4], the AC50 is 100 µM (active).
Take `CCOP(=S)(OCC)SCSP(=S)(OCC)OCC`: the result in [1], in [2], in experiment [10], in experiment [4], in [12] and in experiment [5] was inactive. Also, the call in experiment [6], in experiment [8] and in experiment [9] was inactive. Also, the AC50 in experiment [15] was 3.88 µM (active); in [17], 7.73 µM (active).
As for `ClCCBr`, the molecule was called inactive in [1], in experiment [2], in experiment [10], in [11], in [4] and in [13]. Further, the call in experiment [17], in experiment [6], in [7], in experiment [8] and in experiment [9] was inactive.
As for `Clc1ccc(COC(Cn2ccnc2)c2ccc(Cl)cc2Cl)cc1` (stereo not given), the molecule was classed as inactive in experiment [1], in experiment [2], in experiment [10], in experiment [4], in experiment [18] and in experiment [16]. Further, the molecule was classed as inactive in experiment [6], in experiment [7], in experiment [8] and in experiment [9].
Consider `CCCCCCCCCl`, for which the molecule was called inactive in experiment [1], in experiment [2], in [3], in [4], in experiment [17] and in experiment [5]. The molecule was called inactive in experiment [6], in experiment [8] and in experiment [9].
`Nc1ccc(-c2ccc(N)c(Cl)c2)cc1Cl`: the call in experiment [1], in experiment [2], in experiment [4], in [12], in [5] and in [6] was inactive. Further, the molecule was classed as inactive in [7], in [8] and in experiment [9]. For the same molecule, the AC50 in experiment [3] is 37.6 µM (active).
